The whole screen tested about 16,000 compounds, of which about 5,700 (36%) were called active. Not shown: some 24% with an inconclusive outcome. Some of the results follow. Values without a mark were called inactive. Calls come from the whole dose curve; as a rule, active = well fitted curve in the direction sought with a large enough effect; inconclusive = small, poorly fitted or top-dose-only effect, or effect the other way; inactive = no such curve, though single readings can be large or run the other way.
% is set by controls: 0 for no effect and ±100 for the full control effect.

Chain of Cytochrome P450 1A2 (Homo sapiens) (P05177 whole entry, looked up): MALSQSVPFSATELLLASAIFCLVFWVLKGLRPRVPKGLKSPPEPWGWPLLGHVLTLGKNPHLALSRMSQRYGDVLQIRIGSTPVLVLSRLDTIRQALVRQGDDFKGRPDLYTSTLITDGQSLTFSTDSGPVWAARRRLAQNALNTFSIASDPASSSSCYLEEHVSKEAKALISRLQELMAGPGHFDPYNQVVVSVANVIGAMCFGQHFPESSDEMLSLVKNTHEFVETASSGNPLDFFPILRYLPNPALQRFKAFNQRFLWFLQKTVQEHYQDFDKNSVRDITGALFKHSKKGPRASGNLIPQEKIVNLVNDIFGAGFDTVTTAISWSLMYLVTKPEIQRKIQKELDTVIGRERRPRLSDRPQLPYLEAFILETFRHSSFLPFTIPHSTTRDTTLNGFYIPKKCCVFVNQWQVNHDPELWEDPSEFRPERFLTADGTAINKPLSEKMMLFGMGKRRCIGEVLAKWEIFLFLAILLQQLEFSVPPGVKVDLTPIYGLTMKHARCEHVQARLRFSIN

This assay has as its target Cytochrome P450 1A2 (Homo sapiens) (UniProt P05177). In words: Cytochrome panel assay with activity outcomes. The conditions noted are these: recombinant CYP, pro-luciferin dealkylation, luminescence, p450-cyp1a2; series mostly up to 57.1 µM; activity, negative = inhibition: at the top concentration.
For `C[C@@]12CC[C@@H]3[C@H](CCC4=CC(=O)CC[C@]43C)[C@@H]1CC[C@@H]2C(=O)Cn1cnc2c(=S)nc[nH]c21`, the activity, negative = inhibition was -15.8% [at 11.4 µM]. The same measure, in the same setting: to `C[N+]1(C)CCN(c2ccccc2)CC1` belongs 9.07%. In general, AC50 refers to the midpoint of the concentration-response curve, whichever way the signal moves. Turning to `O=C(Nc1ccccc1)N1CCC2(CC1)CCN(C(=O)Oc1ccccc1)CC2`, the “activity, negative = inhibition” value was -16.7%. Consider `O=c1oc(Cl)c(Cl)c2ccccc12`, for which the AC50 is 1 µM (active). On to `CCN(CC)C(=O)N[C@H]1C[C@H]2c3cccc4[nH]cc(c34)C[C@@H]2N(C)C1`, for which the “activity, negative = inhibition” value was -12.5%. On to `O=C1OC(=O)[C@@H]2[C@@H]1[C@@H]1CC[C@H]2O1`, for which the “activity, negative = inhibition” value is -1.88%. Consider `S=C(S)N1CCCC1`, for which the concentration at half-maximal activity (AC50) is 31.6 µM (active). Consider `COc1ccc2c(c1)[C@]13CCCC[C@@H]1[C@H](C2)NCC3`, for which the “activity, negative = inhibition” value is 3.59%. Consider `Cc1cccc([C@H](C)c2cnc[nH]2)c1C`, for which the concentration at half-maximal activity (AC50) is 0.158 µM (active). For `NC(=O)CN1C[C@@H](O)CC1=O`, the “activity, negative = inhibition” value was 4.16%.

Regarding `Cc1cc(C(C)(C)C)cc(C)c1CC1=NCCN1`, the “activity, negative = inhibition” value was -8.4% [at 25.6 µM]. Consider `Cc1c(C(=O)c2ccc3ccccc3c2)c2cccc3c2n1[C@H](CN1CCOCC1)CO3`, for which the AC50 entry was “inactive”. For `CN1C2C=C3C(C#N)=C(N)C(C#N)(C#N)[C@H](c4c(F)cccc4F)[C@H]3C1CC2` (stereo partly specified), the “activity, negative = inhibition” value is -20.5%. As for `Cc1cc(OCc2ccc([N+](=O)[O-])cc2)c2c3c(c(=O)oc2c1)CCCC3`, the AC50 was 2.24 µM (active). Regarding `O=C(c1ccncc1)N1CCC2(CC1)CN(Cc1ccccc1)C2`, the “activity, negative = inhibition” value was -16.4%. The same measure, in the same setting: to `O=C(Nc1cccc2ccccc12)c1nn(C23CC4CC(CC(C4)C2)C3)cc1Br` belongs -12.6%. Same read-out and setting: to `CN(C)CCCc1cccnc1` belongs -10.2% [at 2.29 µM]. As to `C[C@@H](Cc1ccc(OCC(=O)O)cc1)NC[C@H](O)c1cccc(Cl)c1`, the “activity, negative = inhibition” value was -4.97%. In the case of `CCCC(CCC)C(=O)O`, the AC50 entry is “inactive”.

For `CCCc1nc2ccccc2c(=O)n1-c1ccc(OC)cc1`, the AC50 was 12.6 µM (active). With `NC(N)=Nc1ccc2[nH]c3c(c2c1)C[C@]1(O)[C@@H]2Cc4ccc(O)c5c4[C@]1(CCN2CC1CC1)[C@@H]3O5`, the “activity, negative = inhibition” value was 4.44%. Turning to `CCN1CCN(c2ccc(NC(=O)C(C)C)cc2Cl)CC1`, the “activity, negative = inhibition” value is -5.66%.

For the molecule `C[C@H]1C(=O)O[C@@H]2CCN3CC=C(COC(=O)[C@@](C)(O)[C@@]1(C)O)[C@H]23`, the “activity, negative = inhibition” value is -3.43% [at 25.6 µM]. With `CC(C)CNC(=S)NC1CC2CCCC(C1)N2Cc1ccco1` (stereo unspecified), the “activity, negative = inhibition” value is 4.27%. Still for that read-out and setting: to `CC1=C(O)C(=O)[C@H]2O[C@@H]2C1=O` belongs -9.2%. Turning to `CO[C@@H]([CH2][Hg])CN1C(=O)c2ccccc2S1(=O)=O.Cn1c(=O)c2nc[nH]c2n(C)c1=O`, the “activity, negative = inhibition” value is -22% [at 2.29 µM]. With `CCCN1CCc2cc(O)cc3c2[C@H]1Cc1ccc(O)c(O)c1-3`, the concentration at half-maximal activity (AC50) is 12.6 µM (active). For the molecule `CCCCc1nc2ccccc2c(=O)n1-c1ccccc1[N+](=O)[O-]`, the AC50 is 14.1 µM (active).

`CCC1(CC)C(=O)C=CNC1=O`: the activity, negative = inhibition is -8.09% [at 25.6 µM]. Still for that read-out and setting: with `O=C(O)C(C(=O)O)P(=S)(S)c1ccccc1` (stereo unspecified) the figure was -13.3% [at 11.4 µM]; with `Cc1ccc(N2C(=O)/C(=C/c3ccc(CN(CCC#N)S(C)(=O)=O)o3)C(=O)NC2=S)cc1C`, -25.3%; with `CN1CC[C@@]2(CCCN(C(=O)c3ccco3)C2)C1`, 7.97%. On to `C[C@@H]1O[C@@H](O[C@H]2C[C@@H](O)[C@]3(CO)[C@@H]4[C@@H](O)C[C@]5(C)[C@H]([C@@H]6COC(=O)C6)CC[C@@]5(O)[C@H]4CC[C@@]3(O)C2)[C@H](O)[C@H](O)[C@@H]1O`, for which the “activity, negative = inhibition” value was -2.23%. For the molecule `CN(C)CCOC(=O)COc1ccc(Cl)cc1`, the concentration at half-maximal activity (AC50) was 10 µM (active). As for `CCCCc1nc2ccccc2c(=O)n1-c1ccc(Cl)cc1[N+](=O)[O-]`, the “activity, negative = inhibition” value was -25.1%. With `COc1cc2cc(c1Cl)N(C)C(=O)C[C@H](OC(=O)C(C)C)[C@]1(C)O[C@@H]1[C@@H](C)[C@H]1C[C@](O)(NC(=O)O1)[C@@H](OC)/C=C\C=C(\C)C2`, the activity, negative = inhibition was -7.72% [at 11.4 µM]. Take `CCC12C=CCN3CCC4(c5cc(Br)c(OC)cc5N(C)C4C(O)(C(=O)OC)C1OC(C)=O)C32` (stereo unspecified): the “activity, negative = inhibition” value was -4.2%. In the case of `CSCC[C@@H](N)P(C)(=O)O`, the activity, negative = inhibition was -11% [at 11.4 µM]. `OC1(c2ccc(F)cc2)CCNC1` (stereo unspecified): the AC50 entry was “inactive”. Regarding `COc1cc(CCN)ccc1O`, the “activity, negative = inhibition” value was -19.4%. Turning to `NC1=Nc2ccccc2Oc2ccccc21`, the AC50 is 12.6 µM (active). For the molecule `CN1CCC2(CC1)CCN(C(=O)Oc1ccccc1)CC2`, the “activity, negative = inhibition” value was 0.724%. Take `C=CCN1CCc2cccc3c2[C@@H]1Cc1ccc(O)c(O)c1-3`: the AC50 was 3.16 µM (active). For the molecule `Nc1ccc(S(=O)(=O)c2ccc(NCN3C(=O)NC(=O)C(=O)C3=O)cc2)cc1`, the “activity, negative = inhibition” value is -12.8% [at 11.4 µM]. Same read-out and setting: with `Cc1nc2sccc2c(=O)n1-c1ccccc1Cl` the figure was -11.7%. In the case of `COc1ccc2c3c1O[C@@H]1C(=O)CC[C@@]4(O)[C@@H](C2)N(CC2CC2)CC[C@]314`, the “activity, negative = inhibition” value is -8.78%.

With `O=C(C[C@H](c1ccccc1)c1c(O)c2ccccc2oc1=O)c1ccccc1`, the activity, negative = inhibition is -12.6% [at 2.29 µM]. In the case of `C=C1[C@@H]2CC[C@H]3[C@@]4(C)C[C@@H](O[C@@H]5O[C@H](CO)[C@H](OS(=O)(=O)O)[C@@H](OS(=O)(=O)O)[C@@H]5OC(=O)CC(C)C)C[C@@H](C(=O)O)[C@H]4CC[C@@]3(C2)[C@H]1O`, the “activity, negative = inhibition” value is -10.2% [at 25.6 µM]. As to `CC(=O)c1ccc2c(c1)N(CCCN(C)C)c1ccccc1S2`, the AC50 is 1.58 µM (active).

`C[C@@H]1OC=C2[C@@H](O)[C@H]3O[C@H]3C(=O)[C@@]23[C@H]1[C@H]1C2=C([C@@H](O)[C@H]4O[C@@H]4C2=O)[C@@H]3O[C@@H]1C`: the activity, negative = inhibition is 2.27% [at 11.4 µM]. `CCOP(=O)(OCC)C(NC(=O)C(Cl)Cl)C(Cl)(Cl)Cl` (stereo unspecified): the “activity, negative = inhibition” value is -3.49%.

The record behind these values is PubChem BioAssay AID1851 (National Center for Advancing Translational Sciences (NCATS), 2009).
